Test results as given in PubChem BioAssay AID1345082 (National Center for Advancing Translational Sciences (NCATS), 2018).
In all, about 94,000 compounds went through this assay and about 4,000 (4.3%) were called active. About 29% were inconclusive and are not listed. This is one part of a sample in which actives are shown more often than they occur. A number with no mark means an inactive call. The call rests on the fitted dose curve; in most records, active means well fitted inhibition curve with a large enough effect; inconclusive means small, poorly fitted or top-dose-only effect; inactive means no such curve, though single readings can be large or run the other way.
On the % scale 0 is the no-effect control and ±100 the full control effect; potency means the concentration at half of the fitted maximal effect.

Assay: Cytotoxic Profiling in NIH 3T3 Cell Line of Diverse Libraries Using Quantitative High-Throughput Screening; further: nearly all actives have a fitted effect of over 55% in size
Settings: NIH 3T3 viability, CellTiter-Glo ATP luminescence, 48-72 h; series mostly up to 96.7 µM; activity change, negative = cytotoxicity: at the top concentration
Outline: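 Mouse fibroblast NIH 3T3 cells, 400 per well, received compound via pintool and were incubated for 48 or 72 hr prior to CellTiter-Glo ATP luminescence measurement.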
In the case of `CN(Cc1ccccc1)Cc1cc(CC2(NCc3ccc(CO)o3)COC2)no1`, the “outcome” value is reported as “inactive”.
With `Cc1nc(N2CCC(NC(=O)C(C)Oc3ccccc3)CC2)cc(C(F)(F)F)n1` (stereo not given) the “activity change, negative = cytotoxicity” value was -44.5%.
With `COc1ccc(CC(=O)NC[C@@H]2C=C(C)[C@H](Cc3nc4ccncc4[nH]3)C[C@H]2C(C)C)cc1` the “activity change, negative = cytotoxicity” value was -26.3%.
For `CC(=O)N1CC2(CCN(Cc3ncc[nH]3)CC2)CC1C(=O)O` (stereo not given), the “activity change, negative = cytotoxicity” value was 0.833%.
With `COc1ccc(CNC(=O)Cc2c[nH]c3ncc(-c4ccccc4)cc23)cc1OC` the Potency was 39.8 µM (active).
With `c1cncc(-c2noc(C3CCCN(Cc4cc5n(n4)CCNC5)C3)n2)c1` (stereo not given) the “activity change, negative = cytotoxicity” value was 1.2%.
With `CCc1cc(=O)n(CC(=O)Nc2ccccc2F)c(-c2cccc(F)c2)n1` the “activity change, negative = cytotoxicity” value was -11.4%.
With `Cc1cccc(-c2cccc(CN3CCC(NC(=O)Nc4ccccc4)CC3)c2)c1` the Potency was 12.6 µM (active).
In the case of `CCOc1ccc(NC(=O)C2(Cc3cccnc3)CCCCC(=O)N2)cc1` (stereo not given), the “activity change, negative = cytotoxicity” value is reported as -17.6%.
In the case of `COc1ccc(NC(=O)CC2CCOCC2)cc1`, the “outcome” value is reported as “inactive”.
In the case of `CC#CCN1C(=O)NC(CCc2ccccc2)(C2CCN(Cc3ccccc3-c3ccco3)CC2)C1=O` (stereo not given), the “activity change, negative = cytotoxicity” value is reported as -25.6%.
With `CCN1C(=O)CCN(C(=O)NCCCOC)CC12CCOCC2` the “activity change, negative = cytotoxicity” value was 2.65%.
With `O=C(CCn1ccc(=O)[nH]c1=O)N1CCn2nc(Cc3ccccc3)cc2C1` the “activity change, negative = cytotoxicity” value was 0.159%.
For `COc1ccccc1Oc1ncccc1CNC(=O)c1ccc2n[nH]nc2c1`, the “activity change, negative = cytotoxicity” value was -16%.
In the case of `CC(=O)Nc1ccc(C2(C(=O)NCCCN3CCOCC3)CCCCC2)cc1`, the “outcome” value is reported as “inactive”.
With `CC(C)c1ccc([S+](=O)([O-])N2CCN(c3cccc(CN(C)[S+](C)(=O)[O-])c3F)CC2)cc1` the Potency was 35.5 µM (active).
With `COc1ccc(Cn2c(C3CCN(C(=O)Cc4ccsc4)CC3)n[nH]c2=O)cc1` the “activity change, negative = cytotoxicity” value was -9.33%.
With `Cc1nc(C)c(C(=O)N2CCN(C(=O)N(C)C)[C@@H]3CS(=O)(=O)C[C@@H]32)s1` the “activity change, negative = cytotoxicity” value was -15.2%.
In the case of `Cc1cc(C(=O)NCC(C)C)c2c(C3CCNC3)noc2n1` (stereo not given), the “activity change, negative = cytotoxicity” value is reported as 2.92% [at 138 µM].
For `O=C1c2cc(N3CCOCC3)nc(-c3cccnc3)c2CN1C1COC1`, the Potency was 8.91 µM (active).
With `CC(=O)N1CCC(N[C@H]2C[C@@H](Cc3cc(CN(C)c4ccccc4)on3)C2(C)C)CC1` the Potency was 89.1 µM (active).
In the case of `O=C(CCc1nnn2c1CN(C(=O)NCCc1ccccc1)CC2)NC1CC1`, the “activity change, negative = cytotoxicity” value is reported as 1.43%.
In the case of `CCN1CCc2[nH]cnc2C12CCN(C(=O)C1CCc3ccccc3C1)CC2` (stereo not given), the “activity change, negative = cytotoxicity” value is reported as -24.9%.
With `COC(=O)CNC(=O)C1CCN(Cc2ccccc2-c2ccccc2F)CC1` the “activity change, negative = cytotoxicity” value was -18.2%.
With `CCc1c(C)nn(CCNc2ncnc3c2c(C)nn3C)c1C` the “activity change, negative = cytotoxicity” value was -25.9%.
For `O=C(c1ccsc1)N1CCCCCC1c1nnc(-c2ccccc2)o1` (stereo not given), the “activity change, negative = cytotoxicity” value was -20.9%.
In the case of `CCCCn1ccnc1C1CCCN(C(=O)c2ccccc2-c2ncn[nH]2)C1` (stereo not given), the “activity change, negative = cytotoxicity” value is reported as -4.3%.
In the case of `CC1(c2ccccc2)N(Cc2ccccc2F)C(=O)OC12CCN(Cc1c[nH]c3ccccc13)CC2` (stereo not given), the Potency is reported as 17.8 µM (active).
In the case of `COc1cccc(NC(=O)Cn2c(=O)n(-c3ccc(F)cc3)c(=O)c3c2cc(C)n3C)c1`, the “activity change, negative = cytotoxicity” value is reported as -15.1%.
For `O=C(NC1CCN(c2cc(-c3ccc(F)cc3)[nH]n2)C1)c1cc2ccccc2[nH]1` (stereo not given), the Potency was 39.8 µM (active).
In the case of `Cc1cnc(-c2cccnc2)n1C1CCN(S(=O)(=O)c2cccc(F)c2)CC1`, the “activity change, negative = cytotoxicity” value is reported as -7.18%.
For `COc1ccccc1N1CCN(C(=O)C2CCCN(C(=O)c3ccccc3)CCC(=O)NCC2)CC1` (stereo not given), the “outcome” value was “inactive”.
With `COCCn1c(C)cc(C(=O)N2CCCCCCNC(=O)CC2)c1C` the “activity change, negative = cytotoxicity” value was -18.9%.
In the case of `CCNC(=O)N[C@H]1[C@H](O)[C@@H](N(C)CCc2ccccn2)[C@@H]2OC[C@H]1O2`, the “activity change, negative = cytotoxicity” value is reported as 3.61% [at 174 µM].
For `COc1ccc(CN2C(=O)CO[C@H]3CN(C(=O)C4CC4)C[C@H]32)cc1`, the “outcome” value was “inactive [at 174 µM]”.
With `C[S+](=O)([O-])c1cccc(-c2ncc3c(n2)OCCN(Cc2ccc(F)cc2F)C3=O)c1` the Potency was 28.2 µM (active).
For `CC(=O)N1CCCC(c2nn(-c3ccccc3)c(=O)[nH]2)C1` (stereo not given), the “activity change, negative = cytotoxicity” value was -15.9% [at 138 µM].
With `Cc1ccc(-c2noc([C@@H]3Cc4nc[nH]c4CN3Cc3cccc(C#N)c3)n2)cc1` the Potency was 100 µM (active).
For `Fc1ccc(CN2CCOC[C@H]2c2ncc(-c3cccnc3)[nH]2)cc1`, the “activity change, negative = cytotoxicity” value was -7.62% [at 174 µM].
For `O=S(=O)(NCC1CNCCOC1)c1ccc(F)c(F)c1F` (stereo not given), the “outcome” value was “inactive”.
With `COCCn1ncc(N2CCCC(CC(=O)NCc3cccc(C)c3)C2)cc1=O` (stereo not given) the “activity change, negative = cytotoxicity” value was -3.89%.
For `O=C(Nc1ccccc1)N1CCCC(c2nn(-c3ccccn3)c(=O)[nH]2)C1` (stereo not given), the “activity change, negative = cytotoxicity” value was -29.6%.
For `Cc1ccc(NC(=O)N[C@@H]2C=C(C(=O)NCCC(N)=O)C[C@@H](O)[C@@H]2O)cc1`, the “activity change, negative = cytotoxicity” value was 2.14% [at 174 µM].
In the case of `CCOC(=O)C1CCCN(C(=O)c2ccc3oc(-c4ccccn4)nc3c2)C1` (stereo not given), the “activity change, negative = cytotoxicity” value is reported as -25.6%.
For `O=C(c1cccc(F)c1)N1CCCC(CN2CCOCC2)CC1` (stereo not given), the “activity change, negative = cytotoxicity” value was -1.83%.
With `COc1ccc(C(=O)Nc2cccc(-c3nnc4n3CCCC4)c2)cc1` the “activity change, negative = cytotoxicity” value was -23.6%.
In the case of `CC(C)Nc1ncc(C(=O)NC2CCCN(CCc3ccccc3)C2)cn1` (stereo not given), the “activity change, negative = cytotoxicity” value is reported as -6.8%.
In the case of `CC(C)NC(=O)C1CCC(=O)N1C1CCN(C(=O)c2ccc3c(c2)OCO3)CC1` (stereo not given), the “activity change, negative = cytotoxicity” value is reported as -12.1%.
In the case of `O=C(c1cccnc1)N1CCC(Cc2nc(C3CCOCC3)no2)CC1`, the “activity change, negative = cytotoxicity” value is reported as -28.1%.
In the case of `COc1cccc(-c2cccc(C(=O)N3CCCC3C(=O)NCC3CC3)c2)c1` (stereo not given), the “activity change, negative = cytotoxicity” value is reported as -10.9%.
